# Activity calls are given as the source filed them. Calls follow the shape of the dose curve; as a rule, active = well fitted activation curve with a large enough effect; inconclusive = small, poorly fitted or top-dose-only effect; inactive = flat fitted curve, though single readings scatter.
# Test: Cellular Toxicity (caspase-3) N2a (AID 665);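 also: compound exposure lasted 16 h at 37 °C before readout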
# Settings: N2a cells, luminescence, normalized: DMSO 0%, 10 µM staurosporine 100%; series mostly up to 92.2 µM
# Source text: NIH Chemical Genomics Center [NCGC]
# NIH Molecular Libraries Screening Centers Network [MLSCN]
# National Institutes of Environmental Health Sciences [NIEHS]
# National Toxicology Program [NTP]
# We have developed a 1536-well cell-based assay for quantitative high throughput screening (qHTS) against a number of cell lines to determine in vitro caspase 3/7 activity of small molecules. This particular assay uses the N2a cell line which is derived from mouse neuroblastoma.
# NCGC Assay Protocol Summary:
# The Caspase-Glo 3/7 assay (Promega) is a homogeneous method to measure caspase-3 and caspase-7 activities in cultured cells. The quantitation of caspase 3/7 activity is based on the cleavage of a peptide-aminoluciferin substrate. After caspase cleaves the substrate the free aminoluciferin is liberated and serves as the substrate of luciferase, which generates the light. The luminescent signal is proportional to the amount of caspase 3/7 activity present.
# Using the Caspase-Glo 3/7 assay, the amount of caspase 3/7 activity was measured in the N2a cells with complete culture medium following compound treatment for 16 hours. The assay was performed in opaque white 1536-well plates. In the screen, staurosporine and doxorubicin were used as positive controls. Library compounds were measured for their ability to cause the activation of caspase 3/7 in the cell line, as reflected by an increase in luminescence signal, in a concentration-dependent manner. Data were normalized to the controls for basal activity (DMSO only) and 100% stimulation (10 uM staurosporine). AC50 values were determined from concentration-response data modeled with the standard Hill equation.
# qHTS protocol for caspase 3/7 assay in mouse N2a cell line
# [Step] [Parameter] [Value] [Description]
# 1. Reagent; 5 uL; 1500 mouse N2a cells/well
# 2. Time; 5 hr; 37 °C incubation
# 4. Controls; 23 nL; doxorubicin 7 pM to 100 uM & staurosporine 1.4 pM to 20 uM
# 5. Time; 16 hr; 37 °C incubation
# 6. Reagent; 5 uL; Caspase-Glo 3/7 reagent
# 7. Time; 1 hr; Room Temperature
# 8. Detection; Luminescence; Viewlux plate reader
# Keywords: caspase 3/7, apoptosis, mouse N2a cell line, luminescence, NTPHTS, NTPHTS_NCGC, NIEHS, EPA, DSSTox, MLSMR, MLSCN, NIH Roadmap, qHTS, NCGC
row,SMILES,outcome
1,N[C@@H](Cc1ccc(N(CCCl)CCCl)cc1)C(=O)O,inactive
2,NCC(O)c1ccc(O)cc1 (stereo unspecified),inactive
3,CNCC(O)c1ccc(O)cc1 (stereo unspecified),inactive
4,Clc1ccc(COC(Cn2ccnc2)c2ccc(Cl)cc2Cl)cc1 (stereo unspecified),inactive
5,Oc1ccccc1-c1ccccc1,inactive
6,Oc1cccc2cccnc12,inactive
7,Oc1ccc(Cl)cc1Cc1ccccc1,inactive
8,CCOP(=S)(OCC)Oc1cc(C)nc(C(C)C)n1,inactive
9,OCCOc1ccccc1,inactive
10,c1ccc2c(c1)Nc1ccccc1S2,inactive
11,CCCC(C)(COC(N)=O)COC(=O)NC(C)C (stereo unspecified),inactive
